Measurements from PubChem BioAssay.
Activity calls are given as the source filed them.

Key:
[1] = tested on: Plasmodium falciparum Sir2 (PF13_0152, Sir2A); assay: pfSir2 binders on small-molecule microarrays, primary screen, biochemical, small-molecule microarray, 635 nm fluorescence (AID 1098); conditions: small-molecule microarray binding, fluorescence 635 nm; higher = more signal;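 also: score merges spot fluorescence intensity with its signal-to-noise ratio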
[2] = small-molecule microarray binders of probe aDKK1, primary screen, biochemical, biotinylated probe, 635/667 nm fluorescence (AID 1099); conditions: higher = more signal;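 also: score merges 667nm spot fluorescence with signal to noise across triplicate slides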
[3] = small-molecule microarray binders of probe aCHRDL2, primary screen, biochemical, biotinylated probe, 635/667 nm fluorescence (AID 1100); conditions: higher = more signal
[4] = splicing luciferase reporter signal modulators, primary screen, spliceosome inhibition project, cell-based, HEK293, splice +/- reporter (AID 1101); conditions: luminescence, 24 h, higher = more signal, called active from +8 up or from −8 down;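 also: HEK293 cells carrying a splicing-competent luciferase reporter gene; test concentration not given here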
[5] = target: Fibroblast growth factor 10 (Homo sapiens) (UniProt O15520); assay: FGF10 binders on small-molecule microarrays, primary screen, biochemical, small-molecule microarray, 635 nm fluorescence (AID 1102); conditions: FGF10 binding, fluorescence 635 nm, higher = more signal
[6] = tested on: glycogen synthase kinase-3 (GSK3A per assay name; protocol says GSK3B); assay: GSK3 binders on small-molecule microarrays, primary screen, biochemical, small-molecule microarray, 635 nm fluorescence, GSK3A (AID 1103); conditions: small-molecule microarray binding, fluorescence 635 nm; higher = more signal; also: the record names both GSK3A and GSK3B
[7] = target: Epidermal growth factor receptor (Homo sapiens) (UniProt P00533); assay: EGFR binders on small-molecule microarrays, primary screen, biochemical, small-molecule microarray, 635 nm fluorescence (AID 1104); conditions: EGFR binding, higher = more signal;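 also: score merges 667 nm emission intensity with spot signal to noise over triplicate slides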
[8] = target: Follistatin-related protein 3 (Homo sapiens) (UniProt O95633); assay: FSTL3 binders on small-molecule microarrays, primary screen, biochemical, small-molecule microarray, 635 nm fluorescence (AID 1105); conditions: FSTL3 binding, higher = more signal;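 also: score merges emission near 667 nm and signal to noise per printed spot across three slides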
[9] = target: Dickkopf-related protein 1 (Homo sapiens) (UniProt O94907); assay: DKK1 binders on small-molecule microarrays, primary screen, biochemical, small-molecule microarray, 635 nm fluorescence scan (AID 1106); conditions: DKK1 binding, higher = more signal;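 also: score merges emission near 667 nm with signal to noise over three replicate slides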
[10] = tested on: Inhibin beta A chain (activin A); assay: INHBA (activin A) binders on microarrays, primary screen, biochemical, small-molecule microarray, 635 nm fluorescence scan (AID 1107); conditions: small-molecule microarray binding, higher = more signal;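 also: mouse activin A protein probed at 4.33 µg/mL on printed slides; score merges bound-protein fluorescence near 667 nm with spot signal-to-noise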
[11] = tested on: Human papillomavirus type 1a protein E7 (residues 44-93); assay: HPV1a E7 fragment binders on microarrays, primary screen, biochemical, small-molecule microarray, residues 44-93, 635 nm fluorescence (AID 1108); conditions: small-molecule microarray binding, fluorescence 635 nm; higher = more signal;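 also: E7 fragment applied at 1 µg/mL in TBST for 1 h at 4 C; score combines spot fluorescence with its signal to noise ratio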
[12] = modulators of HCV replicon luciferase signal, primary screen, HCV replication inhibitor project, Huh7 cells, luciferase reporter (AID 1109); conditions: 48 h, higher = more signal;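 also: huh7 hepatoma cells harbouring a luciferase neomycin HCV replicon reporter; luciferase luminescence as measure of HCV replicon replication; test concentration not given here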
[13] = target: Left-right determination factor 2 (Homo sapiens) (UniProt O00292); assay: LEFTY2 binders on small-molecule microarrays, primary screen, biochemical, small-molecule microarray, 635 nm fluorescence scan (AID 1110); conditions: LEFTY2 binding, higher = more signal
[14] = target: Calmodulin-1 (Homo sapiens) (UniProt P0DP23); assay: CALM1 binders on microarrays, EGTA buffer, profiling panel, biochemical, small-molecule microarray, Cy5-labelled CALM1 (AID 1111); conditions: Cy5-CALM1 binding fluorescence, higher = more signal;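 also: labelled calmodulin applied in Tris saline Tween buffer holding calcium plus EGTA and DTT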
[15] = target: Calmodulin-1 (Homo sapiens) (UniProt P0DP23); assay: calcium-bound CALM1 binders on microarrays, profiling panel, artefact control for SMM control-protein annotation, biochemical, small-molecule microarray, Cy5-labelled CALM1, plus calcium (AID 1112); conditions: Cy5-CALM1 binding fluorescence, higher = more signal;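 also: score merges spot fluorescence with signal to noise from triplicate slides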
[16] = small-molecule microarray binders of probe aWnt5a, primary screen, biochemical, biotinylated probe, 635/667 nm fluorescence (AID 1113); conditions: higher = more signal;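 also: score merges 667 nm fluorescence intensity with signal-to-noise per printed feature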
[17] = small-molecule microarray binders of probe aShh, primary screen, biochemical, biotinylated probe, 635/667 nm fluorescence (AID 1114); conditions: higher = more signal;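 also: probe is biotin-labelled aShh protein from a stem cell growth factor screen; measures binding of labelled protein to compounds printed on the slide; score merges feature fluorescence at 667 nm with signal-to-noise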
[18] = small-molecule microarray binders of probe aNog, primary screen, biochemical, biotinylated probe, 635/667 nm fluorescence (AID 1115); conditions: higher = more signal;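 also: probe is biotinylated aNog protein used at 0.15 µg/mL for 1 h at 4 C; z-score combines 667 nm fluorescence of each spot with its signal to noise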
[19] = target: Torsin-1A-interacting protein 1 (Homo sapiens) (UniProt Q5JTV8); assay: LAP1 binders from COS7 cell lysate, primary screen, small-molecule microarray, 635/667 nm fluorescence (AID 1116); conditions: COS7-hLAP1 lysate binding, 635 nm fluorescence, higher = more signal
[20] = target: Alpha-bungarotoxin (Bungarus multicinctus) (UniProt P60615); assay: alpha-bungarotoxin binders on microarray, profiling panel, artefact control for SMM control protein annotation, biochemical, small-molecule microarray, Alexa647 label, 635/667 nm fluorescence (AID 1117); conditions: alpha-BTX-A647 binding fluorescence, higher = more signal
Alpha-bungarotoxin (Bungarus multicinctus), sequence (P60615 whole entry, looked up): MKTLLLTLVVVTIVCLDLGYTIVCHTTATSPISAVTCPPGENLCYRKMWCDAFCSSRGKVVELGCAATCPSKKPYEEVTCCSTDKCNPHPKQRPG

Epidermal growth factor receptor (Homo sapiens), sequence (P00533 whole entry, looked up): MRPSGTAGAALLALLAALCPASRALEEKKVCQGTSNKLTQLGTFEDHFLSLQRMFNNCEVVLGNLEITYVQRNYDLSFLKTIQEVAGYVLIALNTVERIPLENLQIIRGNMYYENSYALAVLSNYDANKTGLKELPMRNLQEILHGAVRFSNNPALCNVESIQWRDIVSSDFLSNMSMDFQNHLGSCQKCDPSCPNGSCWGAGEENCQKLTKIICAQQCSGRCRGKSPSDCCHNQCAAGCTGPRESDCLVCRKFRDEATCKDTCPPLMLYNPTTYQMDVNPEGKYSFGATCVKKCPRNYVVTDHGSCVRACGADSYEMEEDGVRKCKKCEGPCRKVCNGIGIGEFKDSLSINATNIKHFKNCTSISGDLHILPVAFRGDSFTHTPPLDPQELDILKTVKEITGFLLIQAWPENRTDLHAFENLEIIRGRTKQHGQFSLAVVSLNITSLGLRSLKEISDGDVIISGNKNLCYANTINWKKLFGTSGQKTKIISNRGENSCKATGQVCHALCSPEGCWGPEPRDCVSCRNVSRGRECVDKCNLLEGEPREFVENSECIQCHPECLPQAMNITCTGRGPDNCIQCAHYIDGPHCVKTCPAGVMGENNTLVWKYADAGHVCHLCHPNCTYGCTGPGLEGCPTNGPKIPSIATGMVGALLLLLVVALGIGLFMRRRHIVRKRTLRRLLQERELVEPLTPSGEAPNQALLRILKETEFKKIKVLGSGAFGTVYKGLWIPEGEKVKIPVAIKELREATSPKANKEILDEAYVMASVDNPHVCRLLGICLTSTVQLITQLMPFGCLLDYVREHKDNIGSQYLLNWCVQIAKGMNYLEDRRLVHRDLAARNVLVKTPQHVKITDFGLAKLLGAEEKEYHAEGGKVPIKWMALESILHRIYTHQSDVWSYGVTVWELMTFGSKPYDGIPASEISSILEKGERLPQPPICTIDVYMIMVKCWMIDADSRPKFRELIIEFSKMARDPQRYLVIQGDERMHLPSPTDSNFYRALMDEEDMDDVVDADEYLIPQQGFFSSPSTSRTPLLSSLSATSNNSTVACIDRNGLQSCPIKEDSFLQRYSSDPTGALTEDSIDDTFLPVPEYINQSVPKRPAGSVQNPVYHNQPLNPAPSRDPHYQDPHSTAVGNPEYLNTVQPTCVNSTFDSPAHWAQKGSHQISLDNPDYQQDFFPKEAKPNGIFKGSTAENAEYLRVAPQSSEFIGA
Torsin-1A-interacting protein 1 (Homo sapiens), sequence (Q5JTV8 whole entry, looked up): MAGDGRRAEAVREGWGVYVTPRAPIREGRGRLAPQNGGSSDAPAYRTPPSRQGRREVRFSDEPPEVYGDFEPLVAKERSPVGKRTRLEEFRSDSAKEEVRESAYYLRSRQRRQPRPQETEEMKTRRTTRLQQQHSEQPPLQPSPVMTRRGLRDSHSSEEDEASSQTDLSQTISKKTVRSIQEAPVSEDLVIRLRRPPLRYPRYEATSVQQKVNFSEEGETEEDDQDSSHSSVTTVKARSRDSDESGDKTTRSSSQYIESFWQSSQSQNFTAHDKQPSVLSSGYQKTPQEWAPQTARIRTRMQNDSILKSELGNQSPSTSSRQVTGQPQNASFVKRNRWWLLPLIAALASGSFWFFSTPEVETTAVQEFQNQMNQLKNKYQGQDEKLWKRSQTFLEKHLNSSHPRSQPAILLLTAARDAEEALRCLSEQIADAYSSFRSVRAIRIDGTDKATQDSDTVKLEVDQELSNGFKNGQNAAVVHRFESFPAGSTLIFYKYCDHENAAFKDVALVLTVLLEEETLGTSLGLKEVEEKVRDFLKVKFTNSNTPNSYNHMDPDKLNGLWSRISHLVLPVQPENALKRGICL
Dickkopf-related protein 1 (Homo sapiens), sequence (O94907 whole entry, looked up): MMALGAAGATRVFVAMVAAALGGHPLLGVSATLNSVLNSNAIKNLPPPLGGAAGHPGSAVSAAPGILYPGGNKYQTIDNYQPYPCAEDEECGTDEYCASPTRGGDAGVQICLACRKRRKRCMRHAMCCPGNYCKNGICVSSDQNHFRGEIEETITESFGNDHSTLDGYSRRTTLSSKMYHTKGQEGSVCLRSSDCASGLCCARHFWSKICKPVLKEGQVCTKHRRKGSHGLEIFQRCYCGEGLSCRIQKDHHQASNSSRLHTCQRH
Left-right determination factor 2 (Homo sapiens), sequence (O00292 whole entry, looked up): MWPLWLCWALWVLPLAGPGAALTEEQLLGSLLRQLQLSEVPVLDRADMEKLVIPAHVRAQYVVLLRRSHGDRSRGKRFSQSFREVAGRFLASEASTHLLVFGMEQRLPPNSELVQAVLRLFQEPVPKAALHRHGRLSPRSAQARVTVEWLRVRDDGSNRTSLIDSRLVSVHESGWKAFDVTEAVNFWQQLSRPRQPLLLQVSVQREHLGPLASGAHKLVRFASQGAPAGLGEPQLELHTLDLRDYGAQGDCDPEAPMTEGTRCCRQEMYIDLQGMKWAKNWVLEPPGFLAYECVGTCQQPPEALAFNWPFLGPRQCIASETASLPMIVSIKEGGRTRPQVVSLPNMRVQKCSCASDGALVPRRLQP
Fibroblast growth factor 10 (Homo sapiens), sequence (O15520 whole entry, looked up): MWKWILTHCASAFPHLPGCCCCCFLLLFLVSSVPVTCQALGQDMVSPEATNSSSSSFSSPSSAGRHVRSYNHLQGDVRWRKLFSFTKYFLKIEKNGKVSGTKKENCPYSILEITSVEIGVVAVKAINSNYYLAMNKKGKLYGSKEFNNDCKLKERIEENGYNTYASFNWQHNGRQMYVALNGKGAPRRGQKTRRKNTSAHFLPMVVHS
Follistatin-related protein 3 (Homo sapiens), sequence (O95633 whole entry, looked up): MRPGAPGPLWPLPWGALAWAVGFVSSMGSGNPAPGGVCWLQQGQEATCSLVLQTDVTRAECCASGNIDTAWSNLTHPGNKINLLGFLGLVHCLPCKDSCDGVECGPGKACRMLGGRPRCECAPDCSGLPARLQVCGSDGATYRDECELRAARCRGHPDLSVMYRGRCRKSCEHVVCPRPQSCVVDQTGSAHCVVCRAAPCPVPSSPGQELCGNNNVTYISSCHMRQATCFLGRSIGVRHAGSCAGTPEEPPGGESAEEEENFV

Row | SMILES | composite z-score [1] | composite z-score [2] | composite z-score [3] | z-score [4] | composite z-score [5] | composite z-score [6] | composite z-score [7] | composite z-score [8] | composite z-score [9] | composite z-score [10] | composite z-score [11] | z-score [12] | composite z-score [13] | composite z-score [14] | composite z-score [15] | composite z-score [16] | composite z-score [17] | composite z-score [18] | composite z-score [19] | composite z-score [20]
1 | Cc1ccc(C(C)C)n1C(=O)OC(C)(C)C | -0.0286 | -0.271 | -0.611 | -1.45 (inactive) | 0.789 | 0.61 | 0.55 | 0.807 | 0.768 | -0.124 | 0.471 | 1.85 | 0.587 | -0.159 | -0.659 | -0.0704 | -0.13 | -0.255 | 0.241 | 0.0251
2 | C[C@@H]1CC[C@H]2C(=O)O[C@@H](CN=[N+]=[N-])CN2[C@H]1c1ccc(Br)cc1 | 0.584 | 0.0195 | -0.669 | 0.659 (inactive) | 0.382 | 0.636 | 0.343 | 0.345 | 0.857 | 0.455 | 1.23 | -4.98 | 0.672 | 0.169 | -0.425 | -0.262 | -0.32 | -0.571 | 0.0942 | 0.601
3 | C[C@@H]1CC[C@H]2C(=O)O[C@@H](COc3ccc(C(C)(C)C)cc3)CN2[C@H]1c1ccc(Br)cc1 | 0.418 | -0.251 | -0.427 | 0.0739 (inactive) | 0.0543 | 0.158 | -0.0032 | 0.0224 | 0.191 | 0.0996 | 0.269 | -0.157 | 0.193 | -0.543 | -0.229 | -0.0704 | -0.214 | 0.0762 | 0.0021 | 0.315
4 | COC(=O)[C@@H]1CC[C@H](C)[C@@H](c2ccc(C)cc2)N1C(=O)c1ccc(C=NOC[C@H]2O[C@H](c3ccccc3)C=C[C@@H]2Oc2ccc(OC)cc2)cc1 | 0.198 | -0.0428 | -0.32 | -0.0767 (inactive) | 0.3 | -0.245 | 0.331 | -0.189 | 0.15 | 1.24 | 0.404 | -0.739 | 0.35 | -0.156 | -0.551 | 0.0104 | -0.234 | 0.0498 | 1.18 | 0.304
5 | CCOC(=O)CCN1C(=O)[C@H]2[C@@H]3C(=CC[C@H]2C1=O)C(=O)[C@H]1O[C@H]1[C@H]3O | 1.1 | -0.33 | -0.291 | 6.66 (inactive) | -0.632 | -0.837 | -0.0633 | -1.16 | -0.324 | -0.483 | -0.636 | -4.75 | -0.72 | -0.719 | -0.481 | -0.222 | -0.221 | -0.358 | 0.447 | -0.473
6 | CCOC(=O)[C@H](CC(C)C)NC(=O)CCC1CC(OC(=O)NCCc2ccc(F)cc2)CC2(CCCC(COC(=O)NCc3cccc(C(F)(F)F)c3)O2)O1 (stereo not given in full) | 0.581 | -0.211 | -0.51 | 0.478 (inactive) | 1.39 | 0.733 | 0.29 | 0.814 | 0.532 | -0.257 | 1.38 | -0.0709 | 0.605 | -0.134 | -0.448 | -0.129 | -0.154 | 0.28 | 0.274 | 0.342
7 | O=C1[C@H]2[C@H]3[C@H](O)[C@H](O)CC(=NO[C@@H]4O[C@H](CO)[C@@H](O)[C@H](O)[C@H]4O)[C@@H]3CC[C@H]2C(=O)N1c1cccc(Oc2ccccc2)c1 | 0.405 | -0.327 | -0.595 | 0.302 (inactive) | 0.659 | 0.736 | 0.778 | 0.711 | 0.701 | 0.374 | 0.418 | -0.174 | 0.982 | 0.209 | 0.0635 | -0.0506 | -0.0362 | -0.0675 | 0.593 | -0.447
8 | O=C1C=C[C@@H](O)[C@@H]2[C@@H]3C(=O)N(Cc4ccccc4)C(=O)[C@@H]3CC[C@@H]12 | 0.295 | -0.262 | -0.684 | -0.71 (inactive) | 0.659 | 0.653 | 0.552 | 0.353 | 0.232 | 0.181 | 0.248 | 0.493 | 0.527 | -0.133 | -0.457 | -0.0758 | -0.283 | -0.213 | 0.476 | 0.332
9 | CC(C)[C@@H](OCc1ccccc1)[C@H](C)C=NOC[C@@H](O)[C@H]1O[C@@H]2OC(C)(C)O[C@@H]2[C@H]1O | 0.635 | -0.0784 | -0.609 | -0.262 (inactive) | 0.355 | 0.151 | 0.677 | 0.628 | 0.254 | -0.519 | 0.436 | -1.75 | 0.413 | 0.178 | -0.606 | -0.15 | -0.634 | 0.848 | 0.145 | 0.278
10 | CCN1C(=O)[C@H]2[C@H]3[C@H](O)[C@H](O)CC(=NOC[C@@H](O)COCc4ccco4)[C@H]3CC[C@H]2C1=O | 0.667 | -1 | -2.16 | 0.0809 (inactive) | -0.169 | 0.797 | 0.816 | 0.757 | 1.39 | 1.45 | 0.296 | -0.389 | 1.41 | -2.21 | -2.59 | -0.216 | -0.2 | -0.878 | -0.0551 | -0.441
11 | O=C(NN=C1C[C@@H](O)[C@@H](O)[C@@H]2[C@@H]3C(=O)N(c4ccc(F)cc4F)C(=O)[C@@H]3CC[C@H]12)OCc1ccccc1 | 0.705 | 0.052 | 0.793 | 0.267 (inactive) | 0.379 | 0.131 | -0.0295 | 0.385 | -0.118 | 0.0132 | 1.35 | -0.642 | 0.446 | 0.463 | -0.235 | -0.12 | -0.0192 | -0.406 | 0.747 | 0.555
